# From PubChem BioAssay AID2401 (Southern Research Specialized Biocontainment Screening …, 2010)
# Among all 2,200 compounds or so, about 530 (24%) were called active.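 How the source made its calls: active means inhibition above a set limit at one or more concentrations of the dose series; inactive means inhibition under that limit at every dose.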 These entries were drawn from the full list. Entries with a potency or affinity are not part of this list.
# Experiment: nmpC-GFP reporter counter-screen in S. Typhimurium, dose response, counter-screen for PhoP regulon inhibitor project, Salmonella Typhimurium, GFP fluorescence (AID 2401);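 further: S. typhimurium with Mg-insensitive nmpC-GFP reporter grown at 10 µM Mg2+; drop in reporter fluorescence reflects general culture growth inhibition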
# Settings: 4 h; series mostly up to 150 µM; inhibition: at the top concentration
row,Compound,inhibition
1,CCN(C(=O)COc1cc(=O)n(CC)c2ccccc12)c1cccc(Cl)c1,-6.53% (inactive)
2,O=C(c1ccc(Oc2ccccc2)cc1)c1nc2c(n1O)CCCC2,14.3% (inactive)
3,CC(C)(C)c1cc2cccnc2n1Cc1cccc(Cl)c1,-26.7% (inactive)
4,Nc1ncncc1-c1ccc([N+](=O)[O-])cc1,36.5% (inactive)
5,O=C(Cn1ncc2c(=O)oc3ccccc3c21)N1CCN(c2ccccn2)CC1,-15.8% (inactive)
6,O=C1CC(SCc2nc3ccccc3[nH]2)C(=O)N1c1ccc(Cl)cc1 (stereo not given),-18.6% (inactive)
7,Cc1ccc(C(=O)CSC2=C(C#N)C(c3ccco3)CC(=O)N2)c(C)c1 (stereo not given),-15.7% (inactive)
8,O=c1cc(-c2ccc([N+](=O)[O-])cc2)nc2cc(-c3ccc(Cl)cc3)[nH]n12,-32% (inactive)
9,Cc1ccc2cccc(Oc3ncnc4scc(-c5ccccc5)c34)c2n1,-17.1% (inactive)
10,CN1c2ccccc2C(=O)NC1c1ccc([N+](=O)[O-])s1 (stereo not given),-3.11% (inactive)
11,NC(CSC12CC3CC(CC(C3)C1)C2)C(=O)O (stereo not given),-19.5% (inactive)
12,Cc1cc(-c2nnc(-c3ccccc3)c(-c3ccccc3)n2)c(C)o1,-11.2% (inactive)
13,CCn1c2ccccc2c2cc(/C=N/NC(=O)c3ccccc3)ccc21,6.74% (inactive)
14,CCN(CC)S(=O)(=O)c1cccc(C(=O)NC(Cc2c[nH]c3ccccc23)c2nnc3n2CCC3)c1 (stereo not given),-14.8% (inactive)
15,O=C(N/N=C/c1ccco1)c1cccc(S(=O)(=O)Nc2ccccc2Cl)c1,-10.1% (inactive)
16,Cc1ccc(-n2c(C)cc(/C=N/NC(N)=S)c2C)cc1,29.6% (inactive)
17,O=C1c2ccccc2C2=Nc3ccccc3SC(c3cccc(F)c3)C12 (stereo not given),18% (inactive)
18,CC1C(C#N)=C(N)OC2=C1C(=O)CCC2 (stereo not given),-0.77% (inactive)
19,Cc1cccc(NC(=O)CCC(=O)OCc2ccc(Br)cc2)c1,-16% (inactive)
20,Cc1ccnc2nc(C(=O)Nc3ccc4c(c3)OCO4)nn12,-5.04% (inactive)
21,CN(C)c1ccc([C@@H]2[C@@H]([N+](=O)[O-])[C@H]3C=Cc4ccccc4N3[C@H]2C(=O)c2ccc(Cl)cc2)cc1,33.2% (inactive)
22,COc1ccc(OC)c(/C=N/NC(=O)c2cc3c(OC)c(OC)ccc3[nH]2)c1,-7.95% (inactive)
23,O=C(Cc1cccs1)Nc1cccc(-c2nc3cc4ccccc4cc3[nH]2)c1,-6.72% (inactive)
24,Cc1cc(/C=N/n2cnnc2)c(C)n1-c1ccc(OCc2ccc(F)cc2)cc1,-15.3% (inactive)

row,Compound,inhibition
1,O=C(O)CC(NC(=S)NCc1ccccc1)C(=O)O (stereo not given),-29.4% (inactive)
2,COC(=O)c1ccc(Nc2cc(C)nc3ccccc23)cc1,-28.9% (inactive)
3,COc1ccc(/C=N/Nc2cc(C)nc3c(C)cccc23)cc1,2.4% (inactive)
4,O=c1c2oc3ccccc3c2ncn1Cc1ccc(Cl)cc1,-19.4% (inactive)
5,Cc1c(C(c2cccc([N+](=O)[O-])c2O)c2c(C)n(C)n(-c3ccccc3)c2=O)c(=O)n(-c2ccccc2)n1C,5.18% (inactive)
6,Cc1[nH]n(-c2ccccc2)c(=O)c1-c1ccc(Cl)cc1,-3.67% (inactive)
7,COc1ccc(OC)c(NC(=O)c2ccccc2NS(=O)(=O)c2cccc3cccnc23)c1,-10.6% (inactive)
8,Nc1nnc(SCc2ccc3c(c2)OCO3)s1,-26.3% (inactive)
9,CCOC(=O)C(NS(=O)(=O)c1ccccc1)(C(F)(F)F)P(=O)(OCC(C)C)OCC(C)C (stereo not given),-23.4% (inactive)
10,c1ccc(-c2cc(CSc3nc4ccccc4[nH]3)on2)cc1,1.38% (inactive)
11,Cc1ccc(N=Cc2sc(O)c3ccccc23)cc1,-41.8% (inactive)
12,N=c1sccn1CC(=O)Nc1ccccc1Oc1ccccc1,-13% (inactive)
13,O=C(NCCNc1ccc([N+](=O)[O-])cc1C(F)(F)F)c1ccccc1F,-7.25% (inactive)
14,O=C(NCCNc1ccc([N+](=O)[O-])cc1C(F)(F)F)c1ccc(F)cc1,31.5% (inactive)
15,O=C(NCC(=O)N(c1cccnc1)C(C(=O)NCc1ccco1)c1ccccc1)c1ccco1 (stereo not given),9.19% (inactive)
16,COc1ccc(N2C(=O)[C@@H]3[C@H](C2=O)[C@H]2c4ccccc4C=CN2[C@@H]3C(=O)Nc2ccccc2)cc1,28% (inactive)
17,CCCc1cc(C(=O)Cc2ccc(C(=O)OCC)o2)c(O)cc1O,23.5% (inactive)
18,CCOc1ccccc1NS(=O)(=O)c1ccc(Br)s1,-23.1% (inactive)
19,O=C(Oc1ccc(N(Cc2cccs2)C2=NS(=O)(=O)c3ccccc32)cc1)c1ccc(Cl)cc1,28.4% (inactive)
20,COc1ccc2c(c1)CC/C(=C\Nc1ccc3c(c1)OCO3)C2=O,-15.1% (inactive)
21,CN(C)CCNC(=O)c1ccc(COCC(F)(F)F)cc1,-10.8% (inactive)
22,CCN(CC)CCNC(=O)c1cn(CC)c2cc(N3CCN(C(=O)c4ccco4)CC3)c(F)cc2c1=O,-18% (inactive)
23,COC(=O)COc1ccc(S(=O)(=O)Nc2ccccc2SC)cc1,-26.3% (inactive)
24,Cc1cc(CNC(=O)Nc2ccc3c(c2)OCO3)nn1C,-5.69% (inactive)

row,Compound,inhibition
1,Oc1ccc(Nc2nc(-c3cccs3)cs2)cc1,33% (inactive)
2,O=C(NCc1cn2ccsc2n1)Nc1ccc(Cl)cc1,-22.4% (inactive)
3,CC(C)c1ccc(NC(=O)N(CCc2nc3ccccc3[nH]2)C2CCCC2)cc1,-18.2% (inactive)
4,Brc1ccc2cccnc2c1,-23.6% (inactive)
5,O=C1C2C3c4ccccc4C(c4ccccc43)C2C(=O)N1c1cccc2cccnc12 (stereo not given),-20.1% (inactive)
6,C/C(=N/Nc1nc(-c2ccccc2)cc(-c2ccc(F)cc2)n1)c1cccc(N)c1,-5.41% (inactive)
7,CC(=O)Nc1c(C#N)c(C(C)(C)C)cn1C,1.65% (inactive)
8,CCOc1cc(C2C(C(=O)OC)=C(C)N=C3SCCC(=O)N32)ccc1OC(C)=O (stereo not given),-28.1% (inactive)
9,O=C(NCc1ccc2c(c1)OCO2)c1ccc(-n2cnnn2)cc1,-4.67% (inactive)
10,CCCN1C(=O)SC(CC(=O)Nc2ccc(Br)cc2)C1=O (stereo not given),8.66% (inactive)
11,CCn1c(C)cc(=S)c2ccccc21,-47% (inactive)
12,O=C(NCCCN1CCCC1=O)c1ccc(Cl)c(NS(=O)(=O)c2ccc(F)cc2)c1,-14.2% (inactive)
13,CC1CCCCN1Cc1cnc(Cl)s1 (stereo not given),-20.6% (inactive)
14,Oc1ccc(Br)cc1-c1ccn[nH]1,30.8% (inactive)
15,Cc1ccc(N(CC(=O)Nc2cccc(C)c2)S(=O)(=O)c2cccc3nonc23)cc1,1.6% (inactive)
16,Cc1ncc(C23CC4CC(CC(C4)C2)C3)[nH]1,-14.8% (inactive)
17,O=C1C2=C(NC(=S)NC2c2ccc(Cl)cc2)NC(c2ccc(Cl)cc2)N1c1ccc(Cl)cc1 (stereo not given),34% [at 75 µM] (inactive)
18,Cc1ccc(C=Nc2ccccc2C(N)=O)cc1,-19.9% (inactive)
19,CC(C)CCn1c(SCC(=O)N2CC(=O)Nc3ccccc32)nc2scc(-c3cccs3)c2c1=O,8.29% (inactive)
20,C=CCNc1ncnc2ccc(Br)cc12,-22.4% (inactive)
21,c1coc(CNc2ncnc3ccccc23)c1,-7.32% (inactive)
22,CCOC(=O)N1CCN(S(=O)(=O)c2ccc(C(=O)NNc3nc4cc(C)cc(C)c4s3)cc2)CC1,27.3% (inactive)
